Inconclusive results are not listed. Values without a mark were called inactive. Active and inactive are the calls of the source. Calls follow the shape of the dose curve; as a rule, active = well fitted curve in the direction sought with a large enough effect; inconclusive = small, poorly fitted or top-dose-only effect, or another doubt; inactive = no such curve, though single readings can be large; an effect the other way counts as inactive or inconclusive. Peptide text beside a SMILES is read from it. * marks the point of attachment. βNA = c1ccc2cc(N*)ccc2c1; Cbz = O=C(OCc1ccccc1)*

Test [1] has as its target Cellular tumor antigen p53 (Homo sapiens) (UniProt P04637). The test can be described thus: Primary qHTS for small molecule compounds that upregulate eGFP-tagged delta133p53alpha (in N-terminal) cells. (AID 2060322). Also: nearly all actives have a fitted effect of over 75% in size. Also: potency is read from the fitted curve at half-maximal effect.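 As to activation: cells pre-induced with doxycycline then dosed without doxycycline; series mostly up to about 56 µM; 0% = DMSO vehicle and 100% = reference activator.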 As to conditions: NCI-H358 eGFP-delta133p53alpha fluorescence, 24 h; activation: stronger effect = higher value. The method, boiled down: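 NCI-H358 cells pre-induced 24 h with 10 ng/ml doxycycline for eGFP-delta133p53alpha, plated dox-free and exposed 24 h at 37C to titrated compounds. Fixed, Hoechst-stained; gated GFP peak intensity by laser scanning cytometry, normalized to DMSO (0%) and 57.5 uM 5-azacytidine (100%).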
(qHTS replaces the single test concentration by a dilution series.)

The target of test [2] is Aldehyde dehydrogenase, mitochondrial (Homo sapiens) (UniProt P05091). The experiment in a line: qHTS for Inhibitors of the Aldehyde Dehydrogenase Family (ALDH2) Primary screen (AID 2061308).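 Also: plate controls were vehicle for no effect and reference inhibitor for full effect; nearly all actives have a fitted effect of over 55% in size.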
Test [3] has as its target Retinaldehyde dehydrogenase 3 (Homo sapiens) (UniProt P47895). The test can be described thus: qHTS for Inhibitors of the Aldehyde Dehydrogenase Family (ALDH1A3) Primary screen (AID 2061315).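 Also: plate controls were DMSO vehicle for no effect and reference inhibitor for full effect.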

Sequence of Cellular tumor antigen p53 (Homo sapiens) (P04637 whole entry, looked up): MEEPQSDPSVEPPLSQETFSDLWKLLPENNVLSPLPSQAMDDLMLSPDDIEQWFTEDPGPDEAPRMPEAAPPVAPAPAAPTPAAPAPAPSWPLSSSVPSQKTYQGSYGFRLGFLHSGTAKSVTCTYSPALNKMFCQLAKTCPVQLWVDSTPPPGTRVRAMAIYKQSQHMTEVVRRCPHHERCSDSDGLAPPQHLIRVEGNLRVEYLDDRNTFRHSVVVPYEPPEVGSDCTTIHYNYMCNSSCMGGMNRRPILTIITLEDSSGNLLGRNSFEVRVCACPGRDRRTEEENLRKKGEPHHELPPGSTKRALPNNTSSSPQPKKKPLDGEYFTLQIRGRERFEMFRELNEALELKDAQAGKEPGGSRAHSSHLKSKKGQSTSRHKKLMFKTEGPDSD

In the case of `O=C1CC[C@H](C(=O)N2CCCCC2)N1`, in test [1], the activation was -6.33%. Further, the Potency result in test [2] and in test [3] was “inactive” in each case.
In the case of `COc1cc(NS(=O)(=O)c2ccc(N)cc2)nc(C)n1`, the activation in test [1] is -15.9%. Moreover, the Potency result in test [2] and in test [3] was “inactive” in each case.
In the case of `O=C(NCCO)c1cccc(-c2cc(Nc3ccc(OC(F)(F)F)cc3)ncn2)c1`, the activation in test [1] is 1.79%. Also, the Potency entry in test [2] and in test [3] was “inactive” each time.
Regarding `CC1=C2C3OC(=O)C(C)C3(O)CCC2(C)CCC1O` (centres undefined), the activation in test [1] was -10.7%. Besides, the Potency entry in test [2] and in test [3] was “inactive” throughout.
Turning to `COCC1OC(OC(C)(C)C2CCC3(C)C=C(C4CCC5C4(C)CC(O)C4OC(C(C)(C)OC6OC(CO)C(O)C(O)C6NC(C)=O)CCC45C)CCC3O2)C(NC(C)=O)C(O)C1O` (centres undefined), the activation in test [1] was -16.8%. For the same compound, the Potency entry in test [2] and in test [3] was “inactive” each time.
With `CC(=O)O[C@@H]1CC[C@@]2(C)[C@H](CC[C@@H]3[C@@H]2C[C@H](OC(C)=O)[C@]2(C)[C@@H](C(C)=O)CC[C@@H]32)C1`, the activation in test [1] is 5%. In addition, the Potency entry in test [2] and in test [3] was “inactive” each time.
Consider `C[C@@H]1O[C@@H](O[C@@H]2[C@@H](O[C@@H]3O[C@@H](C)[C@H](O[C@@H]4OC[C@H](O)[C@H](O[C@@H]5OC[C@@H](O)[C@H](O)[C@H]5O)[C@H]4O)[C@@H](O[C@@H]4OC[C@](O)(CO)[C@H]4O)[C@H]3O)[C@H](OC(=O)[C@]34CCC(C)(C)C[C@H]3C3=CCC5[C@@]6(C)C[C@H](O)[C@H](O[C@@H]7O[C@H](CO[C@@H]8OC[C@H](O)[C@H](O)[C@H]8O)[C@@H](O)[C@H](O)[C@H]7O)C(C)(C)C6CC[C@@]5(C)[C@]3(C)C[C@H]4O)OC[C@H]2O)[C@H](O)[C@H](O)[C@H]1O` (some centres undefined), for which the activation in test [1] was -8.4%. Also, the activity change, negative = inhibition in test [2] was 17% [at 11.2 µM]; in test [3], 8.86% [at 11.2 µM].
Consider `CC(=O)NC(C(=O)OC1CCC(C)(C)C2CC=C3C(=O)OCC3C12C)C(C)C` (centres undefined), for which the activation in test [1] is 9.16%. The Potency result in test [2] and in test [3] was “inactive” in each case.
Regarding `CC(=O)O[C@H]1C[C@@H]2[C@]3(CC[C@]4(C)[C@@H](C5(C)CCC(C(C)(C)O)O5)[C@@H](O)C[C@@]24C)C[C@@]32CC[C@H](O[C@@H]3OC[C@@H](O)[C@H](O)[C@H]3O)C(C)(C)[C@H]12` (some centres undefined), in test [1], the activation was -4.46%. For the same compound, the Potency entry in test [2] and in test [3] was “inactive” in each case.
With `COC(=O)C1(Cc2ccc(O)cc2)OC(=O)C(OC)=C1c1ccc(O)cc1` (centres undefined), the activation in test [1] was -7.63%. In addition, the Potency result in test [2] and in test [3] was “inactive” in each case.
As to `O=C(/C=C/c1ccc(O)cc1)OC[C@@]1(O)C=C[C@@H]2C(C(=O)O)=CO[C@@H](O[C@@H]3O[C@H](CO)[C@@H](O)[C@H](O)[C@H]3O)[C@@H]21`, in test [1], the activation was -4.46%. For the same compound, the Potency entry in test [2] and in test [3] was “inactive” throughout.
For `CCC(C)(O)C(O)C(=O)OCc1ccc(O[C@@H]2O[C@H](CO)[C@@H](O)[C@H](O)[C@H]2O)c(OC)c1` (some centres undefined), the activation in test [1] is -5.36%. The Potency result in test [2] and in test [3] was “inactive” throughout.
In the case of `C/C(=C\CCC(C)C1CC(O)C2(C)C3CCC4C(C)(C)C(OC5OCC(O)C(O)C5O)CCC45CC35CC(O)C12C)C(=O)O` (centres undefined), the activation in test [1] was 17.6%. Besides, the Potency result in test [2] and in test [3] was “inactive” throughout.
Consider `CCN(CC)c1ccc2c(O)c(C=Nc3ccc(CC(=O)O)c(-c4c5c(nc6ccccc46)CCC(C(=O)NN)C5)c3)c(=O)oc2c1` (centres undefined), for which the Potency in test [1] was 5.36 µM (active). The Potency entry in test [2] and in test [3] was “inactive” in each case.
With `CCCC(=O)Nc1cccc(NC(=O)c2ccccc2Br)c1`, the activation in test [1] is -11.7%. For the same compound, the Potency result in test [2] and in test [3] was “inactive” in each case.
As to `CC1CC[C@]2(C(=O)O)CC[C@]3(C(=O)O)C(=CCC4[C@@]5(C)CC[C@H](O[C@@H]6O[C@H](CO)[C@@H](O)[C@H](O)[C@H]6O)C(C)(C)C5CC[C@]43C)C2C1C` (some centres undefined), the activation in test [1] is 0.893%. The Potency result in test [2] and in test [3] was “inactive” each time.
In the case of `O=C(Nc1cccc([N+](=O)[O-])c1)c1cccc(S(=O)(=O)N2CCCCCC2)c1`, the activation in test [1] is 1.67%. Moreover, the Potency result in test [2] and in test [3] was “inactive” throughout.
Turning to `CC(C)CC(NC(=O)OCc1ccccc1)C(=O)NC(CC(C)C)C(=O)NC(CCC(=O)O)C(=O)Nc1ccc2ccccc2c1` (stereo not drawn) (Cbz-Leu-Leu-Glu-βNA; configuration not given here), the activation in test [1] was -5.67%. In addition, the Potency result in test [2] and in test [3] was “inactive” in each case.
For `CC(C)CC(=O)OC[C@H]1O[C@@](COC(=O)CC(C)C)(O[C@H]2O[C@H](CO)[C@@H](O)[C@H](O)[C@H]2OC(=O)CC(C)C)[C@@H](OC(=O)CC(C)C)[C@@H]1O`, the activation in test [1] was -7.14%. Further, the Potency result in test [2] and in test [3] was “inactive” in each case.
As for `CCOC(=O)[C@H](CCc1ccccc1)N[C@@H](C)C(=O)N1C2CCCCC2C[C@H]1C(=O)O` (some centres undefined), in test [1], the activation was -7%. The Potency result in test [2] and in test [3] was “inactive” in each case.
Take `CC1CCC2(C)C(CC(O)C(O)C23CO3)C1(C)CCC1=CC(=O)OC1O` (centres undefined): the activation in test [1] is -12.2%. Besides, the Potency result in test [2] and in test [3] was “inactive” each time.
With `C=C1CCC2C(C)(C)CC(=O)CC2(C)C1CCC(C)CCOC(C)=O` (centres undefined), the activation in test [1] was -5.34%. The Potency result in test [2] and in test [3] was “inactive” throughout.
Consider `COc1cc(O)cc(/C=C/c2cccc(O)c2)c1`, for which, in test [1], the activation is -8.93%. Moreover, the Potency result in test [2] and in test [3] was “inactive” throughout.
Take `CC(C)(O)C1CC=C(C(=O)OC[C@H]2O[C@@H](Oc3cc(C(=O)O)cc(O)c3O)[C@H](O)[C@@H](O)[C@@H]2O)CC1` (some centres undefined): the activation in test [1] was -22.1%. The Potency entry in test [2] and in test [3] was “inactive” each time.
On to `CC1(C)CC[C@]2(C(=O)O[C@@H]3O[C@H](CO)[C@@H](O)[C@H](O)[C@H]3O)CC[C@]3(C)C(=CCC4[C@@]5(C)C[C@@H](O)[C@H](O)C(C)(C)C5CC[C@]43C)C2[C@@H]1O` (some centres undefined), for which the activation in test [1] is -8.04%. Moreover, the Potency result in test [2] and in test [3] was “inactive” throughout.
In the case of `CC1(C)CCC[C@@]2(C)[C@H]1[C@H](O)C=C(CO)[C@]2(O)CO`, the activation in test [1] is -1.53%. For the same compound, the Potency result in test [2] and in test [3] was “inactive” throughout.
`O=C(OCC1=CC(O)C2C=CO[C@@H](O[C@@H]3O[C@H](CO)[C@@H](O)[C@H](O)[C@H]3O)C12)c1ccccc1` (some centres undefined): the activation in test [1] was -17.6%. Besides, the Potency result in test [2] and in test [3] was “inactive” each time.
On to `CC(=O)OC1C(C)C2C(OC3OC(CO)C(O)C(O)C3O)OC=C(C(=O)O)C2C1OC(=O)c1ccccc1` (centres undefined), for which, in test [1], the activation is 5.34%. For the same compound, the Potency entry in test [2] and in test [3] was “inactive” each time.

Source of the values: PubChem BioAssay (NCATS).
